Sampled rows, rich in hits. Any-hit rate of the full collection: about 1.8%.
PP5 primary – inhibitors of human protein phosphatase 5 (PP5); P53041; purified PP5c, OMFP substrate fluorescence; AID 1987; inhibition, % at 6.7 µM; actives 0.18% (n = 320,000);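 active means inhibition above the campaign's mean inhibition across all tested compounds plus 3 SD, cut at about 9.5% in these data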;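 further: 0% = DMSO only and 100% = 100 µM cantharidin control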
LYPLA1 inh – blocks human lysophospholipase 1, a PME1 counter-screen; AID 2174; recombinant LYPLA1, FP-Rh probe fluorescence polarization; inhibition, % at 5.9 µM; actives 0.16% (n = 320,000);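 active means inhibition above the mean of all tested compounds plus 3 SD, set per campaign, cut at about 14% in these data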;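 further: inhibitors block serine hydrolase probe labeling of LYPLA1 so polarization falls; 0% = enzyme with DMSO and 100% = wells lacking LYPLA1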
PP1 counter – blocks human PP1-alpha phosphatase, a PP5 counter-screen. actives 0.9% (n = 320,000). purified PP1alpha, OMFP fluorescence. AID 2235. inhibition, % at 6.7 µM;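 active means inhibition above the mean inhibition of all tested compounds plus 3 SD, computed separately for each screening campaign, cut at about 15% in these data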
Target sequence (P62136 whole entry, looked up): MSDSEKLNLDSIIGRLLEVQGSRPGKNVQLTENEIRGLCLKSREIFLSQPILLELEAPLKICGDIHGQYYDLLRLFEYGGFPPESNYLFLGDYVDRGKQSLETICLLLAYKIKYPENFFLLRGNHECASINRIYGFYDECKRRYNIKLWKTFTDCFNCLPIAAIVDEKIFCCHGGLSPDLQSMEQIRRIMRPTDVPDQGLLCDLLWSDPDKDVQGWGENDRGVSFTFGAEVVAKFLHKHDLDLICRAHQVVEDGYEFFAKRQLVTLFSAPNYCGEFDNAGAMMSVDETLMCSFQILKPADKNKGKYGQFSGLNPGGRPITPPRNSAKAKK
LYPLA2 inh – counter-screen for PME1 inhibitors: inhibitors of human LYPLA2 | O95372 | recombinant LYPLA2, FP-Rh probe fluorescence polarization | inhibition, % at 5.9 µM | actives 0.38% (n = 320,000) | AID 2177;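 active means inhibition above the screen-wide mean plus 3 SD, limit set per campaign, cut at about 26% in these data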;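 further: 0% = LYPLA2 with DMSO and 100% = wells lacking LYPLA2 enzyme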
Target sequence (O95372 whole entry, looked up): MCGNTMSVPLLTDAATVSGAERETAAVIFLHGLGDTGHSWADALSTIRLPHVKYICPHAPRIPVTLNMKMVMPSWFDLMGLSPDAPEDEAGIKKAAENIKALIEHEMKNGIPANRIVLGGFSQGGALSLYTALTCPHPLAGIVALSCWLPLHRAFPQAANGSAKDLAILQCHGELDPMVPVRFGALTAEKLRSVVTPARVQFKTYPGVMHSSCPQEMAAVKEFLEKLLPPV
Fam108B inh – blocks mouse Fam108B hydrolase in RBBP9 counter-screen. recombinant Fam108B, FP-Rh probe fluorescence polarization. inhibition, % at 9.51 µM. actives 0.33% (n = 300,000);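 active means inhibition above the screen mean inhibition plus 3 SD, computed separately per campaign, cut at about 18% in these data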;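 further: inhibitors lower polarization as less probe binds the enzyme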
PME-1 primary – PME-1 (human) inhibition; recombinant PME-1, FP-Rh probe fluorescence polarization; inhibition, % at 5.9 µM; actives 0.53% (n = 320,000); AID 2130;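 active means inhibition above the campaign mean of all compounds plus 3 SD, cut at about 26% in these data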;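 further: competitive labeling of PME-1 active site by serine hydrolase directed probe; 0% = PME-1 with DMSO and 100% = wells lacking PME-1 enzyme; inhibitors block probe labeling so polarization falls and inhibition rises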
* = called active by the depositor; nt = not tested or not shown.

SMILES	PP5 primary	LYPLA1 inh	PP1 counter	LYPLA2 inh	Fam108B inh	PME-1 primary
O=C(O)COc1ccccc1/C=N/NC(=O)CSc1nnc(SCc2ccc(Cl)cc2)s1	2.6	-0.7	0.4	-4.1	-5.4	10.6
Cc1cc(C(=O)O)ccc1-n1c(C)cc(C=C2C(=O)c3ccccc3C2=O)c1C	4.9	1.2	0.1	-3.7	-1.5	1.6
O=C(N/N=C/c1cccc(Cl)c1)C1CCCC1	0.4	3.4	-0.8	4.4	7.2	8.3
CCOC(=O)N1CCN(C(=O)C2CCC(=O)N(Cc3ccc(Cl)cc3)C2)CC1 (stereo unspecified)	0.3	-0.9	0.3	0.4	2.1	9.4
CC(=C\C(=O)O)/C(=C\c1cccc2ccccc12)C(=O)O	-2.2	0.9	-2.1	1.2	0.7	2.4
C(=C\c1ccccc1)/C=N/Nc1nc2ccccc2[nH]1	3.5	-0.8	15.9*	-2.5	9.0	-18.7
COc1ccc(CN2CCNC(=O)C2CC(=O)NCCc2nc(C)c3c(n2)CCC3)cc1C (stereo unspecified)	2.8	-0.3	-3.8	-1.0	0.0	1.6
CC(C(=O)Nc1ccc(Br)cc1)N(C)CC(=O)NCc1ccco1 (stereo unspecified)	-0.8	-1.1	-3.5	2.6	nt	3.5
O=C1[C@@H]2Cc3c([nH]c4ccccc34)CN2C(=O)CN1CCO	-1.0	1.5	1.3	6.0	-1.4	1.0
Cc1ccc2[nH]c3nc(N/N=C/c4cccc(O)c4)nnc3c2c1	3.3	-9.3	16.5*	-5.1	-2.5	-37.7
c1ccc(Oc2nnc(-c3cccs3)c3ccccc23)cc1	0.9	1.7	16.1*	1.2	3.8	-5.0
O=C(N/N=C/c1ccncc1)c1cc2c(ccc3ccccc32)o1	3.1	-16.2	1.6	-7.8	-9.2	-27.8
Brc1ccc(-c2ccc(C3Nc4cccc5cccc(c45)N3)o2)cc1	2.6	-13.9	6.8	-5.2	nt	41.3*
CSc1ccc(CN(C)CC(=O)NC(=O)NCCC2=CCCCC2)cc1	3.8	3.3	1.7	7.2	nt	1.7
CCS(=O)(=O)c1ccc(OC)c(N=Nc2ccc(O)c3ncccc23)c1	1.9	-2.9	15.2*	6.5	7.2	1.4
COc1ccc(/C=C2\SC(=O)N(CC(=O)NNC(=O)c3ccccc3O)C2=O)cc1OC	1.1	2.2	1.9	1.0	7.2	-12.9
O=C(Nc1cccc(S(=O)(=O)NC2=NCCC2)c1)c1ccc(=O)[nH]c1	1.5	0.4	-4.0	1.2	nt	-1.1
Nc1nc2ccccc2n1/N=C/c1ccc2c(c1)OCO2	-3.0	-3.1	-1.1	-1.9	4.4	12.0
Cc1ccc(-c2nc(Nc3ccccc3)n[nH]2)cc1	1.6	-1.3	0.5	-2.6	0.3	40.8*
COc1cc(C(=O)NC2CCCC(C)C2C)ccc1OCC(=O)N1CCOCC1 (stereo unspecified)	4.1	2.1	-0.6	8.3	nt	2.3
Cc1cccc2sc(NNC(=O)c3ccc(S(=O)(=O)N4CCc5ccccc5C4)cc3)nc12	2.4	-14.7	15.6*	-10.4	7.1	4.3
CCn1c2ccccc2c2cc(NC(=O)c3ccc(C)c([N+](=O)[O-])c3)ccc21	2.9	-8.6	0.2	-9.8	-2.7	36.5*
c1ccc(C2[C@H]3CN(Cc4cccnc4)[C@H](c4ccccc4)C34CC2(c2ccccc2)C4)cc1 (stereo partly specified)	0.1	0.1	13.8	-1.5	-1.4	-6.4
COc1ccc(/C=N/NC(=O)CNC(=O)c2ccncc2)cc1OC	0.3	3.1	-2.7	-5.3	4.1	-3.0
CCn1c(/C=C/c2c[nH]c3ccccc23)nc2ccccc2c1=O	2.4	-2.8	2.3	-4.0	3.4	43.8*
SMILES	PP5 primary	LYPLA1 inh	PP1 counter	LYPLA2 inh	Fam108B inh	PME-1 primary
CC(NC(=O)c1cccc(S(=O)(=O)N2CCCCCC2)c1)c1ccccc1 (stereo unspecified)	-1.2	1.1	-1.4	-2.0	nt	4.8
O=C(c1sc2ccccc2c1Cl)N1CCN(c2ncccn2)CC1	4.3	4.8	2.0	11.5	8.8	28.4*
CCN1CCc2c(sc(N)c2C#N)C1	2.2	2.3	-0.5	-3.1	5.7	-2.4
CC1CC(C)CN(S(=O)(=O)c2ccc(NC(=O)c3ccc(=O)[nH]c3)cc2)C1 (stereo unspecified)	1.9	-7.8	-0.9	-10.3	nt	-2.3
CCOC(=O)c1ccc(N2CCN(c3ccccc3F)CC2)c(NC(=O)Nc2ccccc2)c1	0.1	-24.7	4.1	-13.6	-0.6	-16.7
O=C(O)COc1ccc(/C=C2/SC(=S)N(Cc3ccccc3)C2=O)cc1	1.6	-7.3	15.2*	-11.5	-3.6	-8.9
O=C(NCc1ccccc1)c1onc(CSc2ccccc2)c1C(=O)NCC1CC1	6.3	-26.4	16.4*	-57.1	-25.7	-36.7
O=[N+]([O-])c1ccccc1N/N=C/c1c[nH]c2ccccc12	6.2	-3.0	3.2	5.4	6.2	50.1*
Cc1ccc(C(C)C)c(OCc2ccc(C(=O)N/N=C/c3ccc(C(=O)O)cc3)cc2)c1	5.2	-21.8	3.3	-19.1	-45.7	-14.3
O=C1CC(N2CCN(c3ccccc3)CC2)C(=O)N1c1cccc(Cl)c1 (stereo unspecified)	-1.4	0.4	-0.7	-2.6	-3.9	-5.0
COc1ccccc1C(CCNCc1ccc(N(C)C)cc1)c1ccc(OC(C)C)cc1 (stereo unspecified)	1.2	-4.9	15.6*	-4.5	1.2	-7.6
O=[N+]([O-])c1cccc(C2Nc3cccc4cccc(c34)N2)c1	0.4	-4.6	-0.5	1.7	20.6*	20.9
NC(=O)C1CCN(C(=O)c2ccc(-c3ccccc3Cl)o2)CC1	-2.5	-3.0	-2.0	-3.0	nt	3.8
O=C(COC(=O)COc1ccc(Cl)cc1Cl)NC1CCCCCC1	-1.1	-1.5	-3.8	-5.8	nt	6.5
COc1cccc(C(=O)NNC(=O)C(=O)Nc2ccc(C)c(Cl)c2)c1	2.0	-2.8	15.5*	4.3	1.8	-0.9
O=c1cc(CSc2nnnn2-c2ccccc2)nc(Nc2ccc(F)cc2)[nH]1	2.1	-1.8	15.3*	-2.8	-10.9	10.5
CC(C(=O)c1ccc(Br)cc1)[n+]1cccc2ccccc21 (stereo unspecified)	0.9	1.2	7.5	-2.2	-7.9	-5.8
NS(=O)(=O)c1ccc(N=Nc2c(O)ccc3ccccc23)cc1	-1.0	2.1	2.7	5.0	2.8	7.0
CC1(C)CC(=O)C2=C(C1)N1C(=C(C#N)C2c2ccc(Cl)cc2)N=C(N)c2ccccc21 (stereo unspecified)	2.8	-2.8	-2.9	-1.6	1.2	31.3*
Cc1ccc(Nc2nc(CSc3nnnn3-c3ccccc3)cs2)cc1	8.9	-11.1	5.4	-2.0	14.7	4.9
CCc1ccc2[nH]c3nc(N/N=C/c4ccc(O)cc4O)nnc3c2c1	1.4	-15.2	16.8*	-16.7	17.3	-2.4
O=C1C(=O)N(C/C=C/c2ccccc2)c2ccccc21	0.2	-1.3	17.2*	-4.6	-3.6	3.5
Cc1ccn2c(NC3CCCC3)c(-c3ccccn3)nc2c1	1.2	1.1	14.2	0.1	3.2	3.8
